According to PubChem BioAssay (NCATS):
Inconclusive results are not listed. Entries that show only a call come without a potency. Active and inactive are the calls of the source. Unless noted, calls follow the shape of the dose curve; as a rule, active = well fitted curve in the direction sought with a large enough effect; inconclusive = small, poorly fitted or top-dose-only effect, or another doubt; inactive = no such curve, though single readings can be large; an effect the other way counts as inactive or inconclusive.

What was measured:
[1] = MultiTox-Fluor Cytotoxicity Assay - LYMP1-001 - Dead Cells (AID 946); settings: LYMP1-001 lymphoblastoid cells, dead-cell protease fluorescence; series mostly up to 92.2 µM
Outline: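 In this qHTS, 15 uM tetraoctylammonium bromide defined 100% and DMSO defined basal activity. Lymphoblastoid cells (LYMP1-001, 2500 per well) received compound for 16 hr at 37 C before a fluorogenic dead-cell substrate readout at 485/520 nm.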

[2] = MultiTox-Fluor Cytotoxicity Assay - LYMP1-001 - Live Cells (AID 947); settings: LYMP1-001 lymphoblastoid cells, live-cell protease fluorescence viability; series mostly up to 92.2 µM
Text: NIH Chemical Genomics Center [NCGC]
NIH Molecular Libraries Screening Centers Network [MLSCN]
National Institutes of Environmental Health Sciences [NIEHS]
National Toxicology Program [NTP]
We have developed a 1536-well cell-based assay for quantitative high throughput screening (qHTS) against a number of cell lines to determine in vitro cytotoxicity of small molecules. This particular assay uses a human lymphoblastoid cell line (LYMP1-001) purchased from Coriell Institute.
NCGC Assay Protocol Summary:
The MultiTox-Fluor Cytotoxicity Assay (Promega) is a homogeneous method to simultaneously measure the relative number of live and dead cells in culture by detecting changes in cell membrane integrity. There are two fluorogenic peptide substrates in the assay reagent. Viable cells are determined when the cell-permeant substrate (GF-AFC) enters the cell and is cleaved by protease from live cells resulting in liberated fluorophore. This live-cell protease activity restricted to viable cells is proportional to cell number. The dead cells are determined by using fluorogenic cell-impermeant peptide substrate (bis-AAF-R110) which cleaved by dead cell proteases leaking from damaged cell membrane.
Using the MultiTox-Fluor Cytotoxicity Assay, the relative number of live cells was measured in the lymphoblastoid cell line with complete culture medium following compound treatment for 16 hours. The assay was performed in opaque black Kalypsys 1536-well plates. In the screen, tetraoctylammonium bromide was used as positive control. Library compounds were measured for their ability to cause acute toxicity in the cell line, as reflected by a decrease in live cell protease activity, in a concentration-dependent manner. […] AC50 values were determined from concentration-response data modeled with the standard Hill equation.
qHTS protocol for MultiTox-Fluor Cytotoxicity assay
[Step] [Parameter] [Value] [Description]
1. Reagent; 5 uL; 2500 lymphoblastoid cells/well
2. Time; 5 hr; 37 C incubation
4. Controls; 23 nL; Tetraoctylammonium bromide 6.4pM to 92 uM
5. Time; 16 hr; 37 C incubation
6. Reagent; 5 uL; MuliTox-Fluor Assay reagent
7. Time; 60 min; Room Temperature
8. Detection; live-cell fluorescence (Ex/Em=405/510); EnVision plate reader
Keywords: cell viability, cytotoxicity, lymphoblastoid cell line, fluorescence, NTPHTS, NTPHTS_NCGC, NIEHS, EPA, DSSTox, MLSMR, MLSCN, NIH Roadmap, qHTS, NCGC

[3] = Cell Viability - LYMP1-002 - Assay at 16 hr (AID 948); settings: LYMP1-002 lymphoblastoid cell viability; series mostly up to 92.2 µM
Outline: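 LYMP1-002 human lymphoblastoid cells, 2500/well; 5 hr 37 C; cpd 16 hr 37 C; CellTiter-Glo 30 min RT; luminescence (ATP). Concentration-response, Hill-fit AC50. Pos ctrl tetraoctylammonium bromide.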

[4] = MultiTox-Fluor Cytotoxicity Assay - LYMP1-002 - Live Cells (AID 955); settings: LYMP1-002 lymphoblastoid live-cell protease fluorescence viability; series mostly up to 46.1 µM
Outline: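 After 16 h compound exposure at 37 C, live LYMP1-002 lymphoblastoid cells (2500/well) were quantified by cleavage of cell-permeant GF-AFC substrate, read at 405/510 nm after 60 min. Concentration-response fitted with Hill equation for AC50.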

[5] = MultiTox-Fluor Cytotoxicity Assay - LYMP1-002 - Dead Cells (AID 960); settings: LYMP1-002 lymphoblastoid cells, dead-cell protease fluorescence; series mostly up to 46.1 µM; also: nearly all actives have a fitted effect of over 60% in size; also: potency is read from the fitted curve at half-maximal effect
Outline: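 Dead-cell fluorescence (Ex/Em 485/520) after 16 h compound exposure at 37 C of LYMP1-002 lymphoblastoid cells in complete medium; AC50 by Hill equation, with data scaled between DMSO and 15 uM tetraoctylammonium bromide.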

[6] = MultiTox-Fluor Cytotoxicity Assay - LYMP1-003 - Dead Cells (AID 961); settings: LYMP1-003 lymphoblastoid cells, dead-cell protease fluorescence; series mostly up to 92.2 µM; also: nearly all actives have a fitted effect of over 70% in size; also: potency is read from the fitted curve at half-maximal effect
Outline: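 Acute toxicity is scored as increased dead-cell protease activity in human lymphoblastoid LYMP1-003 cells after 16 h compound exposure in complete culture medium. Activity is normalized to DMSO basal and 15 uM tetraoctylammonium bromide as full response.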

[7] = MultiTox-Fluor Cytotoxicity Assay - LYMP1-003 - Live Cells (AID 962); settings: LYMP1-003 lymphoblastoid cells, MultiTox-Fluor live-cell protease fluorescence; series mostly up to 92.2 µM;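 also: cells exposed to compound for 16 hours at 37 °C; cytotoxic hits lower the live-cell protease signal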
Outline: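 Live-cell protease activity (GF-AFC substrate, 405/510 nm, 60 min at room temperature) after 16 h, 37 C compound exposure of human lymphoblastoid LYMP1-003 cells; concentration-response fitted to the Hill equation for AC50.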

[8] = Cell Viability - LYMP1-003 - Assay at 24 hr (AID 963); settings: LYMP1-003 lymphoblastoid cell viability; series mostly up to 92.2 µM
Outline: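 Concentration-response qHTS: ATP loss measured by CellTiter-Glo luminescence after 24 h compound exposure at 37 C. Cells were LYMP1-003 human lymphoblastoid, 2500 per well. AC50 derived via standard Hill equation modeling.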

[9] = Cell Viability - LYMP1-003 - Assay at 40 hr (AID 964); settings: LYMP1-003 lymphoblastoid viability; series mostly up to 92.2 µM; also: nearly all actives have a fitted effect of over 60% in size; also: potency is read from the fitted curve at half-maximal effect
Outline: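 Viability is taken as cellular ATP, read by CellTiter-Glo luminescence after 40 h of compound exposure at 37 C. Cells: human lymphoblastoid line LYMP1-003 at 2500/well; AC50 values derived by Hill-equation fitting of concentration-response data.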

[10] = Cell Viability - LYMP2-003 (AID 965); settings: LYMP2-003 lymphoblastoid cell viability; series mostly up to 92.2 µM;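 also: cells exposed to compounds for 24 h before reading; nearly all actives have a fitted effect of over 50% in size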; also: potency is read from the fitted curve at half-maximal effect
Outline: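 CellTiter-Glo luminescence (cellular ATP) after 24 h compound exposure at 37 C in complete medium; 2500 cells/well, 5 h settling beforehand. Concentration-response fitted to standard Hill equation for AC50. Tetraoctylammonium bromide served as positive control.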

[11] = Cell Viability - LYMP2-004 (AID 966); settings: LYMP2-004 lymphoblastoid cell viability, qHTS; series mostly up to 92.2 µM; also: nearly all actives have a fitted effect of over 65% in size; also: potency is read from the fitted curve at half-maximal effect
Outline: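 AC50 values come from Hill modelling of concentration-dependent loss of intracellular ATP, measured by CellTiter-Glo luminescence. Human LYMP2-004 lymphoblastoid cells (2500/well) were exposed to compound for 24 h at 37 C.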

[12] = Cell Viability - LYMP2-005 (AID 967); settings: LYMP2-005 lymphoblastoid cell viability; series mostly up to 92.2 µM; also: potency is read from the fitted curve at half-maximal effect
Outline: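 Steps: seed 2500 LYMP2-005 cells/well, incubate 5 h at 37 C, add compound, incubate 24 h at 37 C, add CellTiter-Glo, wait 30 min at RT, read luminescence. Concentration-response data fitted to Hill equation for AC50.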

[13] = Cell Viability - LYMP2-009 (AID 968); settings: LYMP2-009 lymphoblastoid cell viability; series mostly up to 92.2 µM; also: nearly all actives have a fitted effect of over 55% in size; also: potency is read from the fitted curve at half-maximal effect
[14] = Cell Viability - LYMP2-011 (AID 969); settings: LYMP2-011 lymphoblastoid cells viability; series mostly up to 92.2 µM; also: nearly all actives have a fitted effect of over 60% in size
Outline: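 Cytotoxicity qHTS with ATP content as read-out: lymphoblastoid cells (2500/well) exposed to compound for 24 h at 37 C, then luciferase luminescence measured. Concentration-response data fitted with the standard Hill equation to give AC50.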

[15] = Cell Viability - LYMP2-013 (AID 970); settings: LYMP2-013 lymphoblastoid cells viability; series mostly up to 92.2 µM; also: nearly all actives have a fitted effect of over 55% in size
Outline: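 qHTS cytotoxicity: ATP-dependent luminescence (CellTiter-Glo, 30 min room temperature) read after 24 h compound exposure at 37 C of 2500 LYMP2-013 lymphoblastoid cells per well. Concentration-response fitted with Hill equation to give AC50.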

[16] = Cell Viability - LYMP2-015 (AID 971); settings: LYMP2-015 lymphoblastoid cell viability; series mostly up to 92.2 µM; also: nearly all actives have a fitted effect of over 55% in size
Outline: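 Cytotoxicity readout: decrease in intracellular ATP (CellTiter-Glo luminescence) in 2500 LYMP2-015 lymphoblastoid cells/well after 24 h compound exposure at 37 C. Concentration-response data fitted with the standard Hill equation to give AC50.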

[17] = Cell Viability - LYMP2-017 (AID 972); settings: LYMP2-017 lymphoblastoid cell viability; series mostly up to 92.2 µM; also: nearly all actives have a fitted effect of over 55% in size
Outline: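 CellTiter-Glo luminescence (cellular ATP, 30 min RT) measured cytotoxicity after 24 hr compound treatment at 37 C. Cells were a human lymphoblastoid line, LYMP2-017, plated at 2500/well and incubated 5 hr first; concentration-response fitted with Hill equation for AC50.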

[18] = biological target: Pyruvate kinase PKM (Homo sapiens) (UniProt P14618); assay: qHTS Assay for Activators of Human Muscle Pyruvate Kinase (AID 954; active = well fitted curve in the direction sought with a large enough effect, not every such curve was filed as active); settings: purified human muscle pyruvate kinase, luciferase-coupled luminescence, 1 h; series mostly up to 57.5 µM
Chain of Pyruvate kinase PKM (Homo sapiens) (P14618 whole entry, looked up): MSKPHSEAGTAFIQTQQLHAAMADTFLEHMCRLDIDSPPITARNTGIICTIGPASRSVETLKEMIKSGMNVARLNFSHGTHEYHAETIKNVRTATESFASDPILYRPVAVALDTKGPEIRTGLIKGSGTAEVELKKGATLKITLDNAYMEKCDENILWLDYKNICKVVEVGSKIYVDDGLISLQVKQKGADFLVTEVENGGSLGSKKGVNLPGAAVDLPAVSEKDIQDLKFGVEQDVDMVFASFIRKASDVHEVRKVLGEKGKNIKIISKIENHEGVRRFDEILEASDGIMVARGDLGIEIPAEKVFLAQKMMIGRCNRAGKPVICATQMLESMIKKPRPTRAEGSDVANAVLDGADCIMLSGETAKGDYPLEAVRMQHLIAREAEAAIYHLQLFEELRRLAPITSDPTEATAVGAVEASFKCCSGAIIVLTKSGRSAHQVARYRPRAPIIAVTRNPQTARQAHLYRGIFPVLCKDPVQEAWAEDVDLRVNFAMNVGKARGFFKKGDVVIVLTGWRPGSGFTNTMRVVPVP
Outline: (§1)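 Screening used highly purified human pyruvate kinase M2 under submaximal activity, with PEP at its Km and ADP below Km. After an hour at room temperature, ATP was read by luciferase luminescence.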

[19] = biological target: Pyruvate kinase (Leishmania mexicana) (UniProt Q27686); assay: qHTS Validation Assay for Activators of Leishmania Mexicana Pyruvate Kinase (AID 959); settings: purified L. mexicana pyruvate kinase, enzyme activity; series mostly up to 57.5 µM
Chain of Pyruvate kinase (Leishmania mexicana) (Q27686 2-499 E452W): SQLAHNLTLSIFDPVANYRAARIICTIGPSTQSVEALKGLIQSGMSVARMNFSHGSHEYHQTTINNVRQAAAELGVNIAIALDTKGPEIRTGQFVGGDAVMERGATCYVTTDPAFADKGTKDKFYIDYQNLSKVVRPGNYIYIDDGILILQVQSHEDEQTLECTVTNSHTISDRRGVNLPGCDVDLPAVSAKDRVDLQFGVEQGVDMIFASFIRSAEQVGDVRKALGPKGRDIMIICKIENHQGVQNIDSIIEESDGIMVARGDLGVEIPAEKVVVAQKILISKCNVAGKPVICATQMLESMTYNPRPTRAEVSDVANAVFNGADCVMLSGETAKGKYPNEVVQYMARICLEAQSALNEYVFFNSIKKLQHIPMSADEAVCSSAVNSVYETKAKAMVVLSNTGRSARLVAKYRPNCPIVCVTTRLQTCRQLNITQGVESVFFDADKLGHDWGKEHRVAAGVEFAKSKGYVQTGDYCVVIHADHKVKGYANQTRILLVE
Outline: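 Purified LmPYK (E451W mutant, 0.2 nM) was incubated 1 h at room temperature with 0.5 mM PEP and 0.1 mM ADP in 50 mM imidazole pH 7.2, 50 mM KCl, 7 mM MgCl2; ATP formed was read by PKLight luminescence, normalized to DMSO wells.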

[20] = biological target: Pyruvate kinase PKM (Homo sapiens) (UniProt P14618); assay: qHTS Assay for Inhibitors of Human Muscle Pyruvate Kinase (AID 958); settings: purified human PKM enzyme activity
Outline: as §1

Compound: COc1ccc(CN(CCN(C)C)c2ccccn2)cc1
- outcome [1]: inactive
- outcome [2]: inactive
- outcome [3]: inactive
- outcome [4]: inactive
- Potency [5]: inactive
- Potency [6]: inactive
- outcome [7]: inactive
- outcome [8]: inactive
- Potency [9]: inactive
- Potency [10]: inactive
- Potency [11]: inactive
- Potency [12]: inactive
- Potency [13]: inactive
- outcome [14]: inactive
- outcome [15]: inactive
- outcome [16]: inactive
- outcome [17]: inactive

Compound: CCc1c(C)[nH]c2c1C(=O)C(CN1CCOCC1)CC2 (configuration not stated)
- outcome [18]: inactive

Compound: Nc1nc(N)c2nc(-c3ccccc3)c(N)nc2n1
- outcome [1]: inactive
- outcome [2]: inactive
- outcome [3]: inactive
- outcome [18]: inactive
- outcome [4]: inactive
- outcome [19]: inactive
- Potency [6]: inactive
- outcome [7]: inactive
- Potency [10]: inactive
- Potency [11]: inactive
- Potency [12]: inactive
- Potency [13]: inactive
- outcome [14]: inactive
- outcome [15]: inactive
- outcome [16]: inactive

Compound: CN(C)CCCN1c2ccccc2Sc2ccc(C(F)(F)F)cc21
- outcome [18]: inactive

Compound: CCN(CC)CC(=O)Nc1c(C)cccc1C
- outcome [18]: inactive

Compound: CN(C)CCOC(=O)COc1ccc(Cl)cc1
- outcome [18]: inactive

Compound: COC(=O)[C@@H](N)Cc1ccc(O)c(O)c1
- outcome [18]: inactive

Compound: COC(=O)[C@H]1[C@H]2C[C@@H]3c4[nH]c5cc(OC)ccc5c4CCN3C[C@H]2C[C@@H](OC(=O)c2cc(OC)c(OC)c(OC)c2)[C@@H]1OC
- outcome [3]: inactive
- outcome [18]: inactive
- Potency [5]: 31.6 µM (active)
- Potency [6]: 50.1 µM (active)
- outcome [7]: inactive
- Potency [9]: 39.8 µM (active)

Compound: CC(C)NNC(=O)c1ccncc1
- outcome [18]: inactive

Compound: O=c1[nH]c(=O)n([C@H]2C[C@H](O)[C@@H](CO)O2)cc1Br
- outcome [1]: inactive
- outcome [2]: inactive
- outcome [3]: inactive
- outcome [18]: inactive
- outcome [4]: inactive
- Potency [5]: inactive
- Potency [6]: inactive
- outcome [7]: inactive
- outcome [8]: inactive
- Potency [9]: inactive
- Potency [10]: inactive
- Potency [11]: inactive
- Potency [12]: inactive
- Potency [13]: inactive
- outcome [14]: inactive
- outcome [15]: inactive
- outcome [16]: inactive
- outcome [17]: inactive

Compound: c1cnc(N2CCN(Cc3ccc4c(c3)OCO4)CC2)nc1
- outcome [18]: inactive

Compound: CCCCOCCOCCOCc1cc2c(cc1CCC)OCO2
- outcome [1]: inactive
- outcome [2]: inactive
- outcome [3]: inactive
- outcome [4]: inactive
- Potency [5]: inactive
- Potency [6]: inactive
- outcome [7]: inactive
- outcome [8]: inactive
- Potency [9]: inactive
- Potency [10]: inactive
- Potency [11]: inactive
- Potency [12]: inactive
- Potency [13]: inactive
- outcome [14]: inactive
- outcome [15]: inactive
- outcome [16]: inactive
- outcome [17]: inactive

Compound: COCC(=O)O[C@]1(CCN(C)CCCc2nc3ccccc3[nH]2)CCc2cc(F)ccc2[C@@H]1C(C)C
- outcome [18]: inactive

Compound: c1cc(CN2CCCCC2)cc(OCCCNc2nc3ccccc3s2)c1
- outcome [18]: inactive

Compound: O=C(CCNNC(=O)c1ccncc1)NCc1ccccc1
- outcome [18]: inactive

Compound: CCN(CC)CCNC(=O)c1cc(S(C)(=O)=O)ccc1OC
- outcome [18]: inactive

Compound: CN(C)CCCN1c2ccccc2Sc2ccccc21
- outcome [18]: inactive

Compound: C[n+]1cc2c3c(ccc2c2ccc4cc5c(cc4c21)OCO5)OCO3
- Potency [20]: 10 µM (active)
- outcome [19]: inactive

Compound: Nc1ncn([C@@H]2O[C@H](CO)[C@@H](O)[C@H]2O)c(=O)n1
- Potency [9]: 12.6 µM (active)
- Potency [10]: 10 µM (active)
- Potency [11]: 12.6 µM (active)
- Potency [12]: 12.6 µM (active)
- Potency [13]: 15.8 µM (active)
